PubChem BioAssay AID651871 (Sanford-Burnham Center for Chemical Genomics, 2012)
Values joined by “and” are separate entries in the source; they are usually repeats but may differ in a detail not shown here. Equal entries are not always repeated.

test system: HL-1; assay: cardiomyocyte survival under oxidative or metabolic stress – cell-based, panel, H9c2 and HL-1, ATP luminescence, set 2, SAR follow-up (AID 651871); details: H9c2/HL-1 cardiomyocytes, H2O2 oxidative stress; with H2O2, run 4, at 79 µM (top of the series);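 also: cells exposed to stressor for 2 h before ATP readout; reference of the scale not given here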

| Compound | activity (protection/inhibition) |
| --- | --- |
| COc1ccc2nc(-c3cc(OC)c(OC)c(OC)c3)cc(C(=O)NCC(=O)Nc3ccc(C(C)=O)cc3)c2c1 | 37.2% and 50% |
| COc1ccc2c(c1OC)C(=O)N1c3ccccc3C(=O)N(Cc3cccc(Cl)c3Cl)C21 (centres undefined) | 8.81% and -13.3% and 3.82% |
| COc1cc(-c2cc(C(=O)Nc3cccc(C(=O)NCc4ccccc4)c3)c3ccccc3n2)cc(OC)c1OC | 17.9% |
| CCOC(=O)c1cccc(NC(=O)CNC(=O)c2cc(-c3cc(OC)c(OC)c(OC)c3)nc3ccccc23)c1 | 25.9% |
